This note sets out measurements from PubChem BioAssay (NCI).

Compounds without any hit were thinned out: in the full panel of roughly 83,000, 20% have a hit.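 Assay: single dose, 48 h. Readout: percent growth (0 = no net growth; negative = cell death). Active: <10.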 Values without a mark were called inactive. The source made the active and inactive calls.

Among the test systems are SR leukemia; RPMI-8226 leukemia; OVCAR-8 ovarian; OVCAR-5 ovarian; OVCAR-4 ovarian; SK-OV-3 ovarian; IGROV1 ovarian; OVCAR-3 ovarian; NCI/ADR-RES ovarian; T-47D breast; BT-549 breast; MDA-MB-435 melanoma; MCF7 breast; HCT-116 colon; HCC-2998 colon; KM12 colon; MDA-MB-468 breast.
Holding throughout (assay): NCI-60 one-dose screen, 48 h (100 = growth as untreated, 0 = no growth, -100 = all killed)
Holding throughout (details): 10 µM unless noted

As for `CC(C)CCNC(=O)N/C(N)=N/c1nc2ccccc2s1`, the growth in the test on SR leukemia was 34.4%; with RPMI-8226 leukemia, 38.2%; in the test on OVCAR-8 ovarian it was 70.7%; in the test on OVCAR-5 ovarian it was 93%; in the test on OVCAR-4 ovarian it was 48.7%; with SK-OV-3 ovarian, 87.9%. Further, the growth with IGROV1 ovarian is 76.6%; with OVCAR-3 ovarian, 80.4%; in the test on NCI/ADR-RES ovarian it was 56.6%; in the test with T-47D breast, 46.6%; in the test with BT-549 breast it was 64.6%; in the test with MDA-MB-435 melanoma it was 44.2%. Also, the growth in the test on MCF7 breast is 28.5%; with HCT-116 colon, 54.7%; with HCC-2998 colon, 97.6%; with KM12 colon, 62.7%; in the test with MDA-MB-468 breast, 5.8% (active).

With `N#Cc1c(-c2cccc(O)c2O)cc(-c2ccc3ccccc3c2)[nH]c1=O`, the growth with SR leukemia was 12.1%; with RPMI-8226 leukemia, 60.9%; in the test with OVCAR-8 ovarian, 69.8%; in the test on OVCAR-5 ovarian, 79.5%; in the test with OVCAR-4 ovarian, 69.5%; in the test with SK-OV-3 ovarian, 77.6%. Moreover, the growth in the test with IGROV1 ovarian was 48.8%; in the test on OVCAR-3 ovarian it was 18.9%; in the test on NCI/ADR-RES ovarian it was 90.6%; in the test with T-47D breast, 68.9%; with BT-549 breast, 52.8%; in the test with MDA-MB-435 melanoma, 72%. In addition, the growth in the test with MCF7 breast is 59.8%; with HCT-116 colon it was 34.5%; with HCC-2998 colon, 74.3%; in the test with KM12 colon it was 19.5%; with MDA-MB-468 breast it was 58.6%.

For `N#Cc1cnn(C(=O)c2ccccc2Br)c1NC(=O)c1ccc(Br)cc1Cl`, the growth was 78.2% in the test on SR leukemia; 102% with RPMI-8226 leukemia; 104% with OVCAR-8 ovarian; 102% in the test with OVCAR-5 ovarian; 101% in the test with OVCAR-4 ovarian; 86.7% in the test on SK-OV-3 ovarian. Moreover, the growth with IGROV1 ovarian is 115%; with OVCAR-3 ovarian, 119%; in the test on NCI/ADR-RES ovarian, 98.7%; in the test on T-47D breast, 97%; in the test with BT-549 breast, 91.1%; with MDA-MB-435 melanoma, 103%. Also, the growth with MCF7 breast is 95.4%; in the test with HCT-116 colon it was 103%; in the test on HCC-2998 colon, 108%; with KM12 colon it was 102%; in the test on MDA-MB-468 breast, 94.2%.

Consider `CNC(=O)c1cccc(NC(=O)c2ccc3c(c2)nnn3/C(C#N)=C/c2ccccn2)c1`, for which the growth is -5.41% (active) in the test on SR leukemia; -23.6% (active) with RPMI-8226 leukemia; 10% in the test with OVCAR-8 ovarian; 19.6% in the test with OVCAR-5 ovarian; 40.6% with OVCAR-4 ovarian; 83.4% with SK-OV-3 ovarian. In addition, the growth in the test on IGROV1 ovarian was -2.48% (active); in the test on OVCAR-3 ovarian, -69.2% (active); in the test on NCI/ADR-RES ovarian, 84.3%; in the test on T-47D breast it was -70.4% (active); in the test on BT-549 breast, -98.7% (active); with MDA-MB-435 melanoma, 11.5%. For the same compound, the growth is -77.2% (active) with MCF7 breast; -89% (active) with HCT-116 colon; -92.7% (active) in the test with HCC-2998 colon; 55.9% in the test with KM12 colon; -85.5% (active) in the test with MDA-MB-468 breast.

Consider `COc1ccc(NC(=O)c2sc3nc(C(C)C)ccc3c2N)cc1`, for which the growth in the test with SR leukemia was 60%; in the test with RPMI-8226 leukemia, 54.5%; in the test on OVCAR-8 ovarian it was 89.1%; in the test with OVCAR-5 ovarian it was 83.2%; in the test on OVCAR-4 ovarian, 56.7%; in the test on SK-OV-3 ovarian, 97.9%. Also, the growth in the test with IGROV1 ovarian is 100%; in the test with OVCAR-3 ovarian, 93.9%; with NCI/ADR-RES ovarian it was 59.6%; with T-47D breast, 42%; in the test on BT-549 breast, 88.5%; in the test on MDA-MB-435 melanoma, 87.5%. The growth with MCF7 breast is 79.5%; in the test with HCT-116 colon it was 94.7%; with HCC-2998 colon, 100%; in the test on KM12 colon, 78.2%; with MDA-MB-468 breast, 55.8%.

For `C=C1CC[C@@H]2[C@]3(C)COC(c4cn[nH]c4-c4ccccc4)O[C@@H]3CC[C@@]2(C)[C@@H]1C/C=C1/C(=O)OCC1O` (stereo partly drawn), the growth with SR leukemia is -18.9% (active); in the test on RPMI-8226 leukemia, -28.6% (active); with OVCAR-8 ovarian, 33%; with OVCAR-5 ovarian it was 22.6%; with OVCAR-4 ovarian, 11.5%; in the test with SK-OV-3 ovarian it was 107%. For the same compound, the growth was 30.6% in the test with IGROV1 ovarian; 34.7% in the test on OVCAR-3 ovarian; 37.8% in the test on NCI/ADR-RES ovarian; 19.3% in the test with T-47D breast; 52.2% with BT-549 breast; 1.5% (active) with MDA-MB-435 melanoma. The growth was -28.3% (active) in the test on MCF7 breast; -20.3% (active) with HCT-116 colon; 16.9% with HCC-2998 colon; -11.3% (active) with KM12 colon; -37% (active) in the test on MDA-MB-468 breast.

With `C=C1CC[C@@H]2[C@]3(C)COC(c4cn[nH]c4-c4ccc(OC)cc4)O[C@@H]3CC[C@@]2(C)[C@@H]1C/C=C1/C(=O)OCC1O` (stereo partly drawn), the growth in the test on SR leukemia is -29.9% (active); in the test on RPMI-8226 leukemia it was -27% (active); in the test on OVCAR-8 ovarian, -3.29% (active); with OVCAR-5 ovarian, -27.1% (active); in the test on OVCAR-4 ovarian, 3.78% (active); in the test on SK-OV-3 ovarian, 6.09% (active). Besides, the growth in the test with IGROV1 ovarian is 17.1%; with OVCAR-3 ovarian, 5.62% (active); with NCI/ADR-RES ovarian it was 16.7%; in the test on T-47D breast, 6.85% (active); in the test on BT-549 breast, -32.9% (active); in the test on MDA-MB-435 melanoma it was -52.2% (active). Also, the growth with MCF7 breast is 2.05% (active); in the test with HCT-116 colon it was -19% (active); in the test with HCC-2998 colon it was -24.2% (active); in the test with KM12 colon, -5.21% (active); with MDA-MB-468 breast, -7.84% (active).

For the compound `O=C(/C=C/c1ccc(-c2ccccc2)cc1)c1nc2ccccc2n1Cc1ccc(F)cc1`, the growth in the test on SR leukemia was 1.5% (active); in the test on RPMI-8226 leukemia, -2.77% (active); in the test with OVCAR-8 ovarian it was 46%; in the test with OVCAR-5 ovarian, 43.5%; in the test on OVCAR-4 ovarian it was 55.2%; in the test on SK-OV-3 ovarian it was 82.2%. Also, the growth is 55.7% in the test with IGROV1 ovarian; 28.8% in the test with OVCAR-3 ovarian; 49.6% with NCI/ADR-RES ovarian; 18.3% with T-47D breast; 27.5% in the test on BT-549 breast; 15.6% in the test with MDA-MB-435 melanoma. The growth with MCF7 breast is 14.7%; in the test with HCT-116 colon it was 13.8%; in the test with HCC-2998 colon it was 31.5%; in the test on KM12 colon, 49.4%; in the test with MDA-MB-468 breast, 25.8%.

Consider `N#Cc1c(-c2cccc3ccccc23)cc(-c2cccc(OCC(=O)O)c2)[nH]c1=O`, for which the growth was 87.2% in the test on SR leukemia; 96.5% in the test with RPMI-8226 leukemia; 98.9% in the test on OVCAR-8 ovarian; 89.9% with OVCAR-5 ovarian; 91.9% in the test with OVCAR-4 ovarian; 108% in the test on SK-OV-3 ovarian. The growth in the test with IGROV1 ovarian is 110%; in the test on OVCAR-3 ovarian, 104%; with NCI/ADR-RES ovarian, 99%; with T-47D breast, 105%; with BT-549 breast, 114%; with MDA-MB-435 melanoma, 101%. Moreover, the growth in the test with MCF7 breast was 96.1%; in the test on HCT-116 colon it was 103%; in the test with HCC-2998 colon, 110%; in the test with KM12 colon, 103%; in the test with MDA-MB-468 breast, 98.7%.
